FLuc counter: qHTS profiling assay for firefly luciferase inhibitor/activator using purifed enzyme and Km concentrations of substrates (counterscreen for miR-21 project); Luciferin 4-monooxygenase (Photinus pyralis), P08659; AID 588342, 2011; Potency, µM (series often up to 57.5 µM), for the others: at the highest dose activity change, negative = inhibition, most hits filed as inhibitors; purified FLuc, Km substrates, luminescence inhibition; actives 6.9% (n = 360,000);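 further: plate controls were vehicle for no effect and reference inhibitor for full effect; nearly all actives have a fitted effect of over 55% in size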
Target sequence (P08659 whole entry, looked up): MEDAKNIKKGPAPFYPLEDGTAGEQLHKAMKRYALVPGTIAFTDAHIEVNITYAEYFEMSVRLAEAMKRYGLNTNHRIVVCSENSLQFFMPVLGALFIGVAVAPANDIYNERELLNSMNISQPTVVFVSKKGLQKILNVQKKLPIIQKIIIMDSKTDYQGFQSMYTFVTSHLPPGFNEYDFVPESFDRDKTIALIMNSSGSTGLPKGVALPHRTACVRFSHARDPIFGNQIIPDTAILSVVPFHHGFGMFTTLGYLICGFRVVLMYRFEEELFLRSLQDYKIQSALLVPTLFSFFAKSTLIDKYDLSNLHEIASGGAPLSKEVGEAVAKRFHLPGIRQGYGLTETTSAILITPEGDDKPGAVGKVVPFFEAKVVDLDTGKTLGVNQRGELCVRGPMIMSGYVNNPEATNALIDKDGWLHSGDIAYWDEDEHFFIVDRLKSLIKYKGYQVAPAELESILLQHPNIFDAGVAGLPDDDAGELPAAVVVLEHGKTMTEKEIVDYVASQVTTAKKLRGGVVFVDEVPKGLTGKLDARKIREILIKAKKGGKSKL
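Purified P. pyralis luciferase, 10 nM final, with Km-level 10 uM D-luciferin and 10 uM ATP in 50 mM Tris acetate pH 7.5, 10 mM Mg acetate, 0.01% Tween-20, 0.05% BSA; 6-point qHTS titration about 60 µM downward; luminescence read.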
Rab9 prom act: qHTS Assay for Rab9 Promoter Activators. Huh7 Rab9 promoter-luciferase reporter, luminescence, 24 h. Potency, µM (titrated, usually from 9.22 µM), inactives show top-dose activation, negative = inhibition, hits mostly activators. actives 2.8% (n = 320,000). AID 485297, 2010; further: % of control where 0% means no effect; nearly all actives have a fitted effect of over 60% in size
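Quantitative HTS format; Huh7 Rab9-luciferase reporter cells (1500/well) receive compound 2 h post-plating, incubate 24 h at 37 °C, then get luciferase reagent for 10 min before luminescence reading.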
ELG1 genotox: qHTS screen for small molecules that induce genotoxicity in human embryonic kidney (HEK293T) cells expressing luciferase-tagged ELG1. HEK293T ELG1-luciferase reporter, luminescence, 16 h. Potency, µM (titrated, usually from 46 µM), for the others: at the highest dose activity change, positive = activation, actives largely listed as activators. actives 1.3% (n = 330,000). AID 504466, 2011; further: % of control where 0% means no effect; nearly all actives have a fitted effect of over 60% in size
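Cells (2,000/well) expressing the ELG1-luciferase fusion are dosed by pin tool and kept 16 hr at 37 °C, 5% CO2. Signal comes from ONE-Glo luciferase reagent after 30 min at room temperature.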
SMN2 splice enh: qHTS Assay for Enhancers of SMN2 Splice Variant Expression; actives 2.8% (n = 210,000); HEK293 SMN2-luciferase splicing reporter, luminescence, 30-36 h; Potency, µM (top dose mostly 46.1 µM), for the others: top-dose activity change, positive = activation, actives largely listed as activators; further: % of control where 0% means no effect; nearly all actives have a fitted effect of over 55% in size
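HEK293 cells carry an SMN2 minigene-luciferase reporter in which exon 7 inclusion puts luciferase in frame. Cells were seeded at 2000 cells/well, attached for 10-12 hours, then exposed to compounds for 30-36 hours at 37C before ONE-Glo luminescence.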
ELG1 DNA repair: qHTS screen for small molecules that inhibit ELG1-dependent DNA repair in human embryonic kidney (HEK293T) cells expressing luciferase-tagged ELG1; HEK293T ELG1-luciferase reporter, luminescence, 16 h; DNA damage induced by 5-fluorouridine; Potency, µM (doses to about 46.1 µM), for the others: top-dose activity change, negative = inhibition, usual class: inhibitors; actives 2.3% (n = 330,000); further: on the % scale 0 is the no-effect control and ±100 the full control effect; nearly all actives have a fitted effect of over 55% in size
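DMSO vehicle served as the neutral condition. Each well held 2,000 cells given 5-fluorouridine plus compound; after 16 hr at 37 °C/5% CO2, ONE-Glo was added and luciferase measured 30 min later.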
NPC1 promoter act: qHTS Assay for NPC1 Promoter Activators. Huh7 NPC1 promoter luciferase reporter, 24 h. Potency, µM (top dose mostly 9.22 µM), for the others: top-dose activation, usual class: activators. actives 2.4% (n = 320,000). AID 485313, 2010; further: % of control where 0% means no effect; nearly all actives have a fitted effect of over 60% in size
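Cells: Huh7 expressing luciferase under the NPC1 promoter, 1500/well. Seeded 2 h, compound added, incubated 24 h at 37 °C. Luciferase reagent, 10 min ambient, then luminescence.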
* marks the source's active call; other numbers are inactive results; ? = inconclusive; . = not tested or not shown; [ ] = dose if it differs, or a comment. This is a sample that favours compounds with a hit; in the whole collection about 9.4% have one here. The call rests on the fitted dose curve; in most records, active means well fitted curve in the direction sought with a large enough effect; inconclusive means small, poorly fitted or top-dose-only effect, or another doubt; inactive means no such curve, though single readings can be large; an effect the other way counts as inactive or inconclusive. Potency means the concentration at half of the fitted maximal effect.

SMILES	FLuc counter	Rab9 prom act	ELG1 genotox	SMN2 splice enh	ELG1 DNA repair	NPC1 promoter act
C=CCc1c(C)nc(-c2ccccc2)nc1N/N=C/c1ccccc1	9.5µM*	-3%	1%	9%	?	0%
Cc1[nH]nc(N=CC2=C(O)CC(C)(C)CC2=O)c1-c1ccccc1	13µM*	0%	18%	-11%	13%	-4%
COc1ccc2nc(NC(=O)c3ccccc3C(=O)O)sc2c1	9.5µM*	0%[1.84 µM]	2%	.	0%	-2%
Cc1ccc(-n2cc(CN3CCC(O)(c4ccccn4)CC3)c(-c3ccc(F)cc3)n2)cc1	17µM*	-21%	-6%	.	18µM*	-4%
Cc1ccc2nc(-c3ccc(NS(=O)(=O)c4ccccc4)cc3)sc2c1	13µM*	13%	7%	3%[1.84 µM]	?	15%
COc1ccccc1Nc1cc(C(=O)NC2CCCC2)c2ccccc2n1	12µM*	0%	1%	-6%	0%	1%
CC1=CC(C)C(/C=N/N=C(N)N)C(C)C1 (stereo not drawn)	0%	-16%	-10%	.	5.8µM*	-3%
O=C(NCc1ccccn1)Nc1cc(Cl)ccc1Cl	1.2µM*	3.2µM*	-7%	.	?	73%
COc1ccc(-c2csc(NC(=O)CN3C(=O)C4CC=CCC4C3=O)n2)cc1 (stereo not drawn)	.	-1%	0%	.	0%	-3%
Cc1ccc(CNc2nc(-c3ccco3)nn2C(=O)c2ccccc2[N+](=O)[O-])cc1	-9%	.	.	.	.	.
CCc1cccc(NC(=O)CN(c2ccc(C)cc2)S(=O)(=O)c2cccs2)c1	1%	.	.	-8%	.	.
Cc1nc(-c2ccc(C(=O)Nc3cccc(F)c3)cc2)cs1	0.27µM*	?	?	.	?	0.089µM*
O=C(CSc1nccn1-c1cccc(Cl)c1)Nc1cccc(C(F)(F)F)c1	-2%	.	.	.	.	.
Cc1ccc(CNC(=O)C2CCCN(S(=O)(=O)c3ccc4c(c3)oc(=O)n4C)C2)cc1 (stereo not drawn)	2%	.	.	-1%	.	.
COC(=O)[C@H](Cc1ccccc1)NC(=O)[C@]1(C)C[C@H]1[C@H](NC(=O)OCc1ccccc1)c1ccccc1	.	.	.	-18%	.	.
O=C(N/N=C/c1ccc(OCC(=O)N2CCCCC2)cc1)c1ccccc1O	15µM*	12%	1%	2%	?	13%
CCOC(=O)N1CCN(C(=O)c2nc3ccccc3s2)CC1	19µM*	13%	?	?	?	16%
CC(=O)c1cccc(NC(=O)COC(=O)COc2ccccc2C)c1	-8%	-3%	0%	4%	9%	-3%
C[C@@H](CSC(=N)N)C(N)=O	.	.	.	-16%[9.22 µM]	.	.
Cc1cccc(-c2ccc3ncnc(N(C)Cc4ccco4)c3c2)c1	?	19%	.	.	.	-2%
CC(=O)OC(C(=O)c1ccccc1)c1ccccc1 (stereo not drawn)	.	.	.	-5%	.	.
CC(=O)Nc1ccc(NC(=O)CSc2nnc(-c3ccc4c(c3)OCO4)o2)cc1	.	.	8%	.	?	.
CCOc1ccc(C(=O)NCC(=O)OCC(=O)Nc2ccccc2OCC)cc1	24µM*	-3%	1%	2%	13%	1%
CC(=NCc1ccco1)c1c(C)[nH]n(-c2nc3ccccc3s2)c1=O	7.6µM*	?	3.7µM*	.	?	?
CCc1ccc(OCC(=O)NCC(c2ccc(OC)cc2)N2CCOCC2)cc1 (stereo not drawn)	-1%	.	.	.	.	.
SMILES	FLuc counter	Rab9 prom act	ELG1 genotox	SMN2 splice enh	ELG1 DNA repair	NPC1 promoter act
O=C(c1ccco1)N1CCN(C(=O)c2cn(-c3ccccc3)nc2-c2ccc(F)cc2)CC1	4.8µM*	12%	5%	.	?	5%
CC(C)(C)c1ccc(C(=O)Nc2ccc(C(=O)NCc3cccnc3)cc2)cc1	12µM*	15%	-21%	.	0.52µM*	4%
Cc1ccc(C(=O)Nc2ccc(NC(=O)c3ccco3)c(C)c2)cc1	5.4µM*	30%	?	.	?	21%
CCOC(=O)N1CCC(NC(=O)c2cnn(-c3ccc(F)cc3)c2-n2cccc2)CC1	2%	.	.	.	.	.
CCCCC(Sc1nc2cc3c(cc2c(=O)n1CCCC(=O)NCc1ccc(OC)cc1)OCO3)C(=O)OCC (stereo not drawn)	-2%	.	.	.	.	.
O=C(Nc1nccs1)C(=O)c1c[nH]c2ccccc12	7.6µM*	3.2µM*	8.2µM*	?	?	?
CCC(=O)N1CCc2cc(Br)cc(S(=O)(=O)CCC(=O)N3CCN(c4ccc(OC)cc4)CC3)c21	-2%	.	.	-3%	.	.
COc1cccc(-n2c(SCC(N)=O)nc3c([nH]c4ccccc43)c2=O)c1	-12%	2%	14%	13µM*	-27%	1%
CCN(CC)c1ccc(/C=N/OCC(=O)Nc2cccc(C)c2)cc1	12µM*	2%	-1%	-6%	23%	2%
COc1cccc(-c2cn3c(n2)sc2cc(C(=O)NC4CCCCCC4)ccc23)c1	-15%	.	.	.	.	.
CCn1cc([N+](=O)[O-])c(C(=O)Nc2nc3ccc(OC)cc3s2)n1	24µM*	0.32µM*	7%	-4%	?	0.4µM*
CC1=C(C(=O)Nc2ccc(C)cc2C)C(CC(C)C)n2nc(SCc3ccccc3C)nc2N1 (stereo not drawn)	-1%	.	.	3%	.	.
COc1cc2ccccc2cc1C(=O)Nc1ccccc1N1CCCC1	?	-1%	-17%	.	-6%	-1%
CSCCOC(=O)C1=C(C)NC(=O)NC1c1ccc2c(c1)OCO2 (stereo not drawn)	3%	-2%	0%	.	-13%	-1%
COc1ccccc1Nc1nc(N)nc(-c2cc3ccccc3o2)n1	?	27%	?	?	0%	10%
CCCCNC(=O)CSc1nc2ccc(Nc3nc(N4CCOCC4)nc(N4CCOCC4)n3)cc2s1	-1%	1%	-9%	.	5.8µM*	2%
COc1ccc2c(c1)CC(C(=O)NCCN1CCN(c3cccc(Cl)c3)CC1)CO2 (stereo not drawn)	1%	.	.	.	.	.
CCc1cnc2c(c1SCCC(C)C)c(=O)n(C)c(=O)n2C	-13%	.	.	.	.	.
Cc1c(CCC(=O)NCc2cccc(Cl)c2)c(=O)oc2c(C)c(O)ccc12	0%	.	.	2%	.	.
O=C1CN(C(=O)c2ccc(Br)o2)C(c2ccccc2)c2cc(F)ccc2N1 (stereo not drawn)	-3%	-6%	-1%	7%	18µM*	1%
Cc1nc(-c2noc(-c3cccc(Cl)c3)n2)c(C(F)(F)F)o1	?	2%	3%	.	15%	5%
O=C1CCCC/C1=C\Nc1ccc(C(=O)O)c(O)c1	11µM*	?	16%	.	?	29%
O=C(N/N=C/c1ccccn1)c1cccc([N+](=O)[O-])c1	-17%	4%	?	10%	?	-5%
